Several values for one entry are separate records, joined by “and”; a condition that tells them apart may be missing. Equal entries are not always repeated. A structure can be active in one record and inactive in another. Activity calls are given as the source filed them. How the source made its calls: active means hit-call score of the fitted dose curve at least 0.9, where 1 is the maximum; inactive means score below 0.9.
Each compound was assayed against Cellular tumor antigen p53 (Homo sapiens) (UniProt P04637) (assay: ATG_p53_CIS: Attagene CIS-FACTORIAL HepG2 Assay for human p53 Transcription Factor (AID 2282994)). Settings: HepG2 p53 cis-element reporter, Attagene mRNA; actives raise or lower the signal.
Cellular tumor antigen p53 (Homo sapiens), sequence (P04637 whole entry, looked up): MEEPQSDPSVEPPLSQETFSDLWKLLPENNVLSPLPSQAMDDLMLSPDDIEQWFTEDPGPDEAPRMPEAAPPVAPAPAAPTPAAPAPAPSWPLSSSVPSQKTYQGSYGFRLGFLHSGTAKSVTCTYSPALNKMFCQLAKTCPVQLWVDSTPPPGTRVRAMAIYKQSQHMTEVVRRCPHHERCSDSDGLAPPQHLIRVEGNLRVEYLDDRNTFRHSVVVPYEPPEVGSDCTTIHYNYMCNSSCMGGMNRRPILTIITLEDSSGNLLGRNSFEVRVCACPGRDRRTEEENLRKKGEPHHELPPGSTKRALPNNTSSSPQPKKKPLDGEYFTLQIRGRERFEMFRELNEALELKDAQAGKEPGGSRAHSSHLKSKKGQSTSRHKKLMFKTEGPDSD
Description: ATG_CIS is a cell-based, multiplexed-readout assay that uses HepG2, a human liver cell line, with measurements taken at 24 hours after chemical dosing in a 24-well plate.ATG_p53_CIS is one of 52 assay component(s) measured or calculated from the ATG_CIS assay. It is designed to make measurements of mRNA induction, a form of inducible reporter, as detected with fluorescence intensity signals by Reverse transcription polymerase chain reaction (RT-PCR) and Capillary electrophoresis technology.Data from the assay component ATG_p53_CIS was analyzed into 1 assay endpoint. This assay endpoint, ATG_p53_CIS, was analyzed with bidirectional fitting relative to DMSO as the negative control and baseline of activity. Using a type of inducible reporter, measures of mRNA for gain or loss-of-signal activity can be used to understand the reporter gene at the transcription factor-level as they relate to the gene TP53. Furthermore, this assay endpoint can be referred to as a primary readout, because this assay has produced multiple assay endpoints where this one serves a reporter gene function. To generalize the intended target to other relatable targets, this assay endpoint is annotated to the dna binding intended target family, where the subfamily is tumor suppressor.
Human liver HepG2 cells are transiently transfected with multiple reporter transcription units (MRTUs) in 6-well plates using FuGene 6 reagent (Roche; 3 ml FuGene/1 mg DNA). The MRTU constructs are regulated by a cis-regulating element (promoter). […] A major difference between the CIS and TRANS system is that in CIS activities of endogenous TFs are measured, whereas the TRANS assay evaluates changes in activities of exogenous, chimeric NR-Gal4 proteins. […] At the end of 24 hour incubation, total RNA was isolated using TriZol reagent (Invitrogen). The isolated RNA is then reverse-transcribed using oligo(dT) primer and Mo-MLV reverse transcriptase (Invitrogen) with DNAse I (Ambion) treatment for 30 min. The one-tenth of the produced cDNA was amplified by PCR using Taq DNA polymerase (Invitrogen) and two reporter sequence-specific primers. The PCR products were fluorescently labeled by primer extension with 6-arboxyfluorescein (6-FAM) 5'-labeled reporter sequence-specific primer (2 min at 95 C, 20 s at 68 C and 10 min at 72 C) and these products were digested with 5U of HpaI (New England Biolabs) for 2h at 37 C. The fragments were purified using Qiaquick PCR columns (Qiagen), analyzed on an ABI 3130xL genetic analyzer (Applied Biosystems) with peak positions identified by using a set of X-rhodamine (ROX)-labeled MapMarker1000 molecular weight standards (BioVentures). The raw capillary electrophoresis data was processed using Attagraph software (Attagene).
With O=C(O)C(F)(F)C(F)(F)C(F)(F)C(F)(F)C(F)(F)C(F)(F)C(F)(F)F the outcome was “inactive”. For Oc1cc(Cl)ccc1Oc1ccc(Cl)cc1Cl, the AC50 was 7.73 µM (active) and 14.4 µM (active) and the outcome was “inactive”. CCS(=O)(=O)c1cccnc1S(=O)(=O)NC(=O)Nc1nc(OC)cc(OC)n1 was tested, and the outcome was “inactive”. COP(=S)(OC)Oc1ccc([N+](=O)[O-])cc1 was tested, and the outcome was “inactive”. With CCOc1nc(NC)nc(NC(=O)NS(=O)(=O)c2ccccc2C(=O)OC)n1 the outcome was “inactive”. For ClC1C(Cl)C(Cl)C(Cl)C(Cl)C1Cl (stereo not given), the AC50 was 150 µM (active) and 77.6 µM (active) and the outcome was “inactive”. In the case of Oc1ccc(Cl)cc1Cc1ccccc1, the outcome was “inactive”. For OCCOc1ccccc1, the outcome was “inactive”. With CC(C)(C)C(O)/C(=C\c1ccc(Cl)cc1Cl)n1cncn1 (stereo not given) the outcome was “inactive”. COc1cc(OC)nc(NC(=O)NS(=O)(=O)c2cc(NC=O)ccc2C(=O)N(C)C)n1 was tested, and the outcome was “inactive”. CC(C)OC(=O)Nc1cccc(Cl)c1 was tested, and the outcome was “inactive”. For COC(=O)c1ccccc1CS(=O)(=O)NC(=O)Nc1nc(OC)cc(OC)n1, the outcome was “inactive”. With O=C1c2ccccc2C(=O)N1SC(Cl)(Cl)Cl the outcome was “inactive”. In the case of CCCN(CCOc1c(Cl)cc(Cl)cc1Cl)C(=O)n1ccnc1, the outcome was “inactive”. For CN1CSC(=S)N(C)C1, the outcome was “inactive”. For O=C(O)COc1ccc(Cl)cc1Cl, the outcome was “inactive”. With CC1(c2ccc(Oc3ccccc3)cc2)OC(=O)N(Nc2ccccc2)C1=O (stereo not given) the outcome was “inactive”. With C[C@H]1[C@H](c2ccc(Cl)cc2)SC(=O)N1C(=O)NC1CCCCC1 the outcome was “inactive”. With O=S(=O)(O)C(F)(F)C(F)(F)C(F)(F)C(F)(F)C(F)(F)C(F)(F)C(F)(F)C(F)(F)F the outcome was “inactive” and the AC50 was 108 µM (active) and 66.1 µM (active) and 240 µM (active). In the case of COc1nn(CSP(=S)(OC)OC)c(=O)s1, the outcome was “inactive”. In the case of Cc1cc(C)nc(NC(=O)NS(=O)(=O)c2ccccc2C(=O)OC2COC2)n1, the outcome was “inactive”. With CCc1ccc(C(=O)NN(C(=O)c2cc(C)cc(C)c2)C(C)(C)C)cc1 the outcome was “inactive”. With CCN(CC)C(=O)SCc1ccc(Cl)cc1 the outcome was “inactive”. In the case of CC(C)(C)C(O)C(Oc1ccc(Cl)cc1)n1cncn1 (stereo not given), the outcome was “inactive”. For [2H]C1([2H])[n+]2ccccc2-c2cccc[n+]2C1([2H])[2H], the outcome was “inactive”. In the case of O=[N+]([O-])c1c(Cl)c(Cl)c(Cl)c(Cl)c1Cl, the outcome was “inactive”. In the case of O=S1OCC2C(CO1)C1(Cl)C(Cl)=C(Cl)C2(Cl)C1(Cl)Cl (stereo not given), the outcome was “inactive”. CCC(C)(NC(=O)c1cc(Cl)c(C)c(Cl)c1)C(=O)CCl (stereo not given) was tested, and the outcome was “inactive”. COC(=O)c1ccccc1S(=O)(=O)NC(=O)N(C)c1nc(C)nc(OC)n1 was tested, and the outcome was “inactive”. CNC(=O)Oc1ccccc1OC(C)C was tested, and the outcome was “inactive”. CC(C)N(C(=O)COc1nnc(C(F)(F)F)s1)c1ccc(F)cc1 was tested, and the outcome was “inactive”. In the case of CC1(C)C(C=C(Cl)Cl)C1C(=O)OC(C#N)c1ccc(F)c(Oc2ccccc2)c1 (stereo not given), the outcome was “inactive”. With O=C(Nc1ccccc1)Nc1cnns1 the outcome was “inactive”. N#Cc1c(Cl)c(Cl)c(Cl)c(C#N)c1Cl was tested, and the outcome was “inactive”. In the case of CC[C@H](C)[C@H]1O[C@]2(C=C[C@@H]1C)C[C@@H]1C[C@@H](C/C=C(\C)[C@@H](O[C@H]3C[C@H](OC)[C@@H](O[C@H]4C[C@H](OC)[C@@H](O)[C@H](C)O4)[C@H](C)O3)[C@@H](C)/C=C/C=C3\CO[C@@H]4[C@H](O)C(C)=C[C@@H](C(=O)O1)[C@]34O)O2 (tested in a mixture with another compound), the outcome was “inactive”. For CCOCN(C(=O)CCl)c1c(C)cccc1CC, the outcome was “inactive”. With CCC(C)(C)C(=O)OC1=C(c2ccc(Cl)cc2Cl)C(=O)OC12CCCCC2 the outcome was “inactive”.

Source: PubChem BioAssay (EPA / NIEHS)
